Screening data (PubChem)
This is a sample that favours compounds with a hit; in the whole collection about 12% have one here.
HP1b binding inh = blocks HP1-beta chromodomain binding to methylated histone tails; AlphaScreen HP1-beta / biotin-H3K9me3 peptide binding; Potency, µM (highest dose often 114 µM), for inactives: at the top dose activity change, negative = inhibition, most hits filed as inhibitors; AID 540317; 0.56% of 390,000 active; note: nearly all actives have a fitted effect of over 70% in size
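Compound inhibition of the preformed complex between 50 nM HP1-beta and 50 nM biotinylated H3K9me3 peptide was read by AlphaScreen. Buffer was PBS pH 7.4 with 0.01% Tween-20. Incubations ran 30 min at room temperature, with 10 ug/mL donor/acceptor beads.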
JMJD2A Tudor = blocks the human JMJD2A Tudor domain | Potency, µM (doses to about 114 µM), for inactives: at the highest dose activity change, negative = inhibition, most hits filed as inhibitors | AID 504339 | AlphaScreen JMJD2A-Tudor / H3K4me3 peptide binding | 4.4% of 390,000 active | O75164; note: % is set by controls: 0 for no effect and ±100 for the full control effect; nearly all actives have a fitted effect of over 50% in size
G9a inh = inhibitors of human histone lysine methyltransferase G9a. AID 504332. 8.8% of 350,000 active. G9a H3K9 monomethylation, AlphaScreen, 2 h. Potency, µM (series often up to 102 µM), without a hit: at the highest dose activity, negative = inhibition, usual class: inhibitors; note: % is set by controls: 0 for no effect and ±100 for the full control effect; nearly all actives have a fitted effect of over 75% in size
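AlphaScreen detection with an anti-monomethyl H3K9 antibody quantified product after a 2 h room-temperature reaction containing 500 nM biotinylated H3K9 peptide, 20 µM SAM and 20 nM enzyme, which had been preincubated 15 min with compound.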
PLK1 PBD inh = PLK1 (human) polo-box domain binding inhibition; P53350; Plk1 PBD binding of FITC phosphopeptide, fluorescence polarization; Potency, µM, for inactives: max response, negative = inhibition, actives largely listed as inhibitors; 2.8% of 360,000 active; AID 720504; note: series mostly up to about 57 µM; % is set by controls: 0 for no effect and ±100 for the full control effect; nearly all actives have a fitted effect of over 65% in size
Target sequence (P53350 whole entry, looked up, the tested form may be a part): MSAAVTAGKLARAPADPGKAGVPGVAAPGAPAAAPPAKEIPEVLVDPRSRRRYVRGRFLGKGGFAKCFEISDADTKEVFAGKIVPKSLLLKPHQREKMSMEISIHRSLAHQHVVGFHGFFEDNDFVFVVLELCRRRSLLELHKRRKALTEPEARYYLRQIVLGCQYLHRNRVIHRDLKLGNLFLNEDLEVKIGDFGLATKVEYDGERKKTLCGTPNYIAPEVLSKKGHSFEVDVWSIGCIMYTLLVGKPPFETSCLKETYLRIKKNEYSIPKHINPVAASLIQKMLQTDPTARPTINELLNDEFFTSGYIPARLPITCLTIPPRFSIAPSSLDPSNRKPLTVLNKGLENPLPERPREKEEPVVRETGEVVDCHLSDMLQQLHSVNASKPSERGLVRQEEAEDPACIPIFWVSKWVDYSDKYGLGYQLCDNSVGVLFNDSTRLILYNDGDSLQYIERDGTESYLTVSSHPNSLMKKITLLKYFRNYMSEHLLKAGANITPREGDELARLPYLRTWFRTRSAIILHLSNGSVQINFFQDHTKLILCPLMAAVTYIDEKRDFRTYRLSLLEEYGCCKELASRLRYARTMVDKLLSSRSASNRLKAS
BAZ2B inh = BAZ2B (human) inhibition; Q9UIF8; AlphaScreen BAZ2B-H3K14Ac peptide displacement; Potency, µM (top dose mostly 114 µM), without a hit: at the highest dose activity change, negative = inhibition, actives largely listed as inhibitors; 4.4% of 360,000 active; note: % is set by controls: 0 for no effect and ±100 for the full control effect; nearly all actives have a fitted effect of over 60% in size
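In this displacement format the biotinylated H3(5-23) peptide acetylated at Lys14 serves as ligand at 50 nM, with BAZ2B at 50 nM in PBS pH 7.4 containing 0.01% Tween-20. Donor and acceptor beads are 10 ug/mL final.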
Sfp PPTase inh = blocks B. subtilis Sfp PPTase activity; Q9F4F7; Biochemical Sfp PPTase activity, qHTS; Potency, µM, inactives show largest response in the series, negative = inhibition, most hits filed as inhibitors; 3.5% of 310,000 active; AID 1490;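 note: the enzyme is Sfp with the accession as filed and its product quenches rhodamine fluorescence; 0% = enzyme reaction without inhibitor and -100% = no enzyme wells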
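After 15 min at room temperature with compound, 15 nM Sfp received 5 uM rhodamine-CoA plus 12.5 uM BHQ-2-ybbR (50 mM Hepes pH 7.6, 10 mM MgCl2). Rate came from the fluorescence difference over 30 min, ex 525/em 598 nm.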
An asterisk follows results filed as active; [ ] = dose if it differs, or a comment. Calls come from the whole dose curve; as a rule, active = well fitted curve in the direction sought with a large enough effect; inconclusive = small, poorly fitted or top-dose-only effect, or another doubt; inactive = no such curve, though single readings can be large; an effect the other way counts as inactive or inconclusive. Potency is the fitted concentration of half-maximal effect.

What do the screens show for `CCC(=O)Nc1cccc(-c2nnc(SCC(=O)c3ccccc3)n2C)c1`?
HP1b binding inh: inconclusive; JMJD2A Tudor: 40µM*; G9a inh: inconclusive; PLK1 PBD inh: 27µM*; Sfp PPTase inh: 79µM*

What do the screens show for `Cc1cc(C)n(C(=O)N(c2ccccc2)c2ccccc2)n1`?
HP1b binding inh: 32%; JMJD2A Tudor: 8%; G9a inh: -2%; PLK1 PBD inh: 4%; BAZ2B inh: 2%; Sfp PPTase inh: 4%

Results for O=C(CCCCn1c(=O)[nH]c2ccsc2c1=O)NCc1ccc2c(c1)OCO2 ?
HP1b binding inh: 39%; JMJD2A Tudor: 0%; G9a inh: 24%; PLK1 PBD inh: -6%; BAZ2B inh: 11%; Sfp PPTase inh: 16%

Results for COc1ccc(NC(=O)CN(C)C(=O)Cc2ccsc2)cc1 ?
HP1b binding inh: 32%; JMJD2A Tudor: -2%; G9a inh: 12%[12.7 µM]; PLK1 PBD inh: -9%; BAZ2B inh: 0%; Sfp PPTase inh: 13%

Results for Clc1ccc(C2=NNC(=NCc3ccccc3)SC2)cc1 ?
HP1b binding inh: -3%; JMJD2A Tudor: inconclusive; G9a inh: -45%; PLK1 PBD inh: inconclusive; BAZ2B inh: inconclusive; Sfp PPTase inh: inconclusive

How did CCN1N=C(C)C=C(c2ccccc2)n2c1nc1ccccc12 do in these assays?
HP1b binding inh: 25%; JMJD2A Tudor: -12%; G9a inh: 79µM*; PLK1 PBD inh: -4%; BAZ2B inh: -17%; Sfp PPTase inh: 14%

What do the screens show for `COc1ccc(-c2nc3n(n2)C(c2ccccc2OC)C(C(=O)Nc2cccnc2)=C(C)N3)cc1` (stereo unspecified)?
HP1b binding inh: 31%; JMJD2A Tudor: -20%; G9a inh: 45%[59 µM]; BAZ2B inh: -12%

What do the screens show for `C=CCN(CC=C)CCOc1cc(C)ccc1[N+](=O)[O-]`?
HP1b binding inh: 28µM*; JMJD2A Tudor: inconclusive; G9a inh: 10µM*; PLK1 PBD inh: -3%; BAZ2B inh: 22µM*; Sfp PPTase inh: -13%

How did COc1cc(CSc2ncc(CO)n2Cc2ccc(C)cc2)cc(OC)c1 do in these assays?
HP1b binding inh: -15%[57 µM]; JMJD2A Tudor: inconclusive; G9a inh: -33%[59 µM]; BAZ2B inh: inconclusive

How did COc1ccc(/C=C/C(=O)NC(=S)Nc2cc([N+](=O)[O-])ccc2O)cc1OC do in these assays?
HP1b binding inh: inconclusive; JMJD2A Tudor: 89µM*; G9a inh: 28µM*; PLK1 PBD inh: -10%; BAZ2B inh: inconclusive; Sfp PPTase inh: -6%

Results for Cc1cc(C2C(C#N)=C(N)Oc3n[nH]c(C)c32)c(C)s1 (stereo unspecified) ?
HP1b binding inh: 17%; JMJD2A Tudor: -12%; G9a inh: -13%[0.501 µM]; PLK1 PBD inh: -22%; BAZ2B inh: inconclusive; Sfp PPTase inh: -18%

Results for CCN(CC(=O)Nc1ccc(NC(C)=O)cc1)C(=O)CN1C(=O)C2CCCCC2C1=O (stereo unspecified) ?
HP1b binding inh: 35%; JMJD2A Tudor: -11%; G9a inh: 21%[59 µM]; PLK1 PBD inh: -9%; BAZ2B inh: 28%

What do the screens show for `CN(C)CCCOc1nc2c(c(=O)n(C)c(=O)n2C)n1C`?
HP1b binding inh: 43%; JMJD2A Tudor: -7%; G9a inh: 2%[59 µM]; PLK1 PBD inh: 1%; BAZ2B inh: 0%; Sfp PPTase inh: 4%

What do the screens show for `CC(=O)c1c(C)oc2ccc(NS(=O)(=O)c3cccs3)cc12`?
HP1b binding inh: 23%; JMJD2A Tudor: -4%; G9a inh: -32%; PLK1 PBD inh: -20%; BAZ2B inh: -17%; Sfp PPTase inh: 17%

Results for COc1ccccc1C1/C(=C(\O)c2ccc3c(c2)OCCO3)C(=O)C(=O)N1CCCN(C)C (stereo unspecified) ?
G9a inh: 10%[59 µM]; BAZ2B inh: 0%; Sfp PPTase inh: 5%

What do the screens show for `CCN(CC)CCNC(=O)c1ccc(NC(=O)c2ccc(S(=O)(=O)N(C)c3ccccc3OC)cc2)cc1`?
HP1b binding inh: -7%; JMJD2A Tudor: -26%; PLK1 PBD inh: -1%

Results for Cc1ccc(S(=O)(=O)Cn2nnnc2CN(Cc2ccco2)Cc2cccs2)cc1 ?
HP1b binding inh: 15%; JMJD2A Tudor: -7%; G9a inh: 20µM*; PLK1 PBD inh: -7%; BAZ2B inh: -1%; Sfp PPTase inh: 14%

Results for Cc1ccc(S(=O)(=O)N2CCN(CC3CC4C=CC3C4)CC2)cc1 (stereo unspecified) ?
HP1b binding inh: 28µM*; JMJD2A Tudor: 0.79µM*; G9a inh: 7.9µM*; PLK1 PBD inh: -8%; BAZ2B inh: 18µM*; Sfp PPTase inh: inconclusive

What do the screens show for `CCCCN(CC)C(=O)Cn1c(=O)sc2ccccc21`?
HP1b binding inh: 9%; JMJD2A Tudor: -12%; G9a inh: 32%[12.7 µM]; PLK1 PBD inh: -10%; BAZ2B inh: 6%; Sfp PPTase inh: 1%

Results for COc1ccc(-c2csc(N(CCCN(C)C)C(=O)c3ccc(C)cc3)n2)cc1 ?
HP1b binding inh: -8%; JMJD2A Tudor: inconclusive; G9a inh: 79µM*; PLK1 PBD inh: 4%; BAZ2B inh: inconclusive; Sfp PPTase inh: 3%

What do the screens show for `c1coc(-c2nn3c(-c4ccco4)nnc3s2)c1`?
HP1b binding inh: 20%; JMJD2A Tudor: inconclusive; G9a inh: inconclusive; PLK1 PBD inh: -17%; BAZ2B inh: inconclusive; Sfp PPTase inh: -12%

Results for c1ccc2c(c1)nnn2Cn1nnc2ccccc21 ?
PLK1 PBD inh: -3%

What do the screens show for `CCOC(=O)c1c(NC(=O)c2cc(-c3ccccc3OC)on2)sc(C)c1C`?
HP1b binding inh: inconclusive; JMJD2A Tudor: -18%; G9a inh: 2.8µM*; BAZ2B inh: -3%

What do the screens show for `O=C(N/N=C/c1ccc([N+](=O)[O-])cc1)c1cccs1`?
HP1b binding inh: 31%; JMJD2A Tudor: -35%; G9a inh: 50µM*; PLK1 PBD inh: -12%; BAZ2B inh: -36%; Sfp PPTase inh: -8%

Results for CC/C(C)=N/NS(=O)(=O)c1ccc(C)c([N+](=O)[O-])c1 ?
HP1b binding inh: 16%; JMJD2A Tudor: -10%; G9a inh: inconclusive; PLK1 PBD inh: -4%; BAZ2B inh: 2%; Sfp PPTase inh: inconclusive

How did O=C(O)c1c[nH]c(=S)n1-c1ccc(F)cc1 do in these assays?
HP1b binding inh: 50%; JMJD2A Tudor: inconclusive; G9a inh: 28µM*; PLK1 PBD inh: -1%; BAZ2B inh: inconclusive; Sfp PPTase inh: 11µM*

Results for CCN(CC)c1ccc(CNC23CN4CN(CN(C4)C2)C3)cc1 ?
HP1b binding inh: -5%; JMJD2A Tudor: inconclusive; G9a inh: 3.2µM*; PLK1 PBD inh: -1%; BAZ2B inh: -30%; Sfp PPTase inh: 12%

Results for CCn1c(-c2cc(-c3cc(C)ccc3C)nc3ccccc23)n[nH]c1=S ?
HP1b binding inh: 15%; JMJD2A Tudor: 56µM*; G9a inh: 28µM*; PLK1 PBD inh: -9%; BAZ2B inh: inconclusive; Sfp PPTase inh: -6%
